Unmarked numbers belong to inactive results. The rule behind the calls is not given here.

This experiment relates to Aerobactin synthetase IucA (Klebsiella pneumoniae hvKP1). Briefly: Biochemical IucA enzyme inhibition primary screen of the Spectrum library (AID 1346200).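 Note: 100% = wells without compound and 0% = wells lacking enzyme.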 As to conditions: malachite green pyrophosphate, A620, at 8 µM, stronger effect = lower value.
Regarding `O=C(O)C1=C(CSc2nnnn2CS(=O)(=O)O)CS[C@@H]2C(NC(=O)[C@H](O)c3ccccc3)C(=O)N12` (stereo not given in full), the activity remaining was 116%.

For `COc1cc(O)c2c(=O)cc(-c3ccc(OC)c(-c4c(O)cc(O)c5c(=O)cc(-c6ccc(O)cc6)oc45)c3)oc2c1`, the activity remaining was 118%.

In the case of `CCCCOC(=O)c1ccc(N)cc1`, the activity remaining is 85.9%.

For `CO[C@H]1C[C@H](O[C@H]2[C@H](C)[C@@H](OC3O[C@H](C)C[C@H](N(C)C)[C@H]3O)[C@@H](C)C[C@]3(CO3)C(=O)[C@H](C)[C@@H](O)[C@@H](C)[C@@H](C)OC(=O)[C@@H]2C)O[C@@H](C)[C@@H]1O` (stereo not given in full), the activity remaining was 107%.

In the case of `COC(=O)C[C@@H]1C2(C)C(=O)[C@@H](CC3=C4C=C(OC)O[C@@H](c5ccoc5)[C@]4(C)CCC32)[C@H](O)C1(C)C` (stereo not given in full), the activity remaining was 93.6%.

On to `C=CC(C1=CC(=O)C(OC)=CC1=O)c1ccccc1` (stereo not given), for which the activity remaining was 113%.

Take `CCC(C)C(=O)OC1[C@@H]2CC3=C4CC(=O)O[C@@H](c5ccoc5)[C@]4(C)CCC3C(C)(C2=O)[C@@H](CC(=O)OC)C1(C)C` (stereo not given in full): the activity remaining was 125%.

In the case of `O=C(/C=C/c1ccccc1)O[C@H]1C[C@@H](O)[C@]2(O)C=CO[C@@H](O[C@@H]3O[C@H](CO)[C@@H](O)[C@H](O)[C@H]3O)[C@H]12`, the activity remaining is 108%.

As to `COC(=O)[C@]1(C)CC[C@]2(C)CC[C@]3(C)C4=CCc5c(cc(O)c(O)c5C)[C@]4(C)CC[C@@]3(C)C2C1` (stereo not given in full), the activity remaining was 106%.

In the case of `Cc1cccc(C)c1NC(=O)C1CCCCN1C` (stereo not given), the activity remaining is 123%.

In the case of `N[C@@H](CCC(=O)N[C@@H](CS)C(=O)NCC(=O)O)C(=O)O`, the activity remaining is 101%.

For the compound `COC(=O)C(C)c1ccc(C(=O)c2cccs2)cc1` (stereo not given), the activity remaining is 103%.

For the compound `COc1ccc(NS(=O)(=O)c2ccc(N)cc2)nn1`, the activity remaining is 111%.

Regarding `CC1(C)C[C@@H](O)[C@]2(C)CC[C@]3(C)C(=CCC4[C@@]5(C)CC[C@H](O)[C@](C)(CO)C5CC[C@]43C)[C@@H]2C1` (stereo not given in full), the activity remaining is 100%.

As for `COc1cc2cc3c4cc(OC)c(OC)cc4cc[n+]3c(C)c2cc1OC`, the activity remaining is 95.4%.

With `COC(=O)c1c(OC)cc2c(c1C)Oc1c(Cl)c(OC(C)=O)c(Cl)c(C)c1C(=O)O2`, the activity remaining was 98.6%.

With `CC(CC(O)C1OC1(C)C)[C@@H]1CCC2(C)C3=CCC4C(C)(C)C(=O)CCC4(C)C3CC[C@@]12C` (stereo not given in full), the activity remaining is 102%.

Take `NC(=O)c1cccnc1`: the activity remaining is 109%.

For the compound `NC(N)=NCCN1CCCCCCC1`, the activity remaining is 104%.

Take `CN[C@@H]1[C@H](O)[C@H](NC)[C@H]2O[C@@]3(O)C(=O)C[C@@H](C)O[C@H]3O[C@@H]2[C@H]1O`: the activity remaining is 108%.

As to `COc1ccc2cc1Oc1ccc(cc1)C[C@H]1c3c(cc4c(c3Oc3cc5c(cc3OC)CCN(C)[C@@H]5C2)OCO4)CCN1C`, the activity remaining was 115%.

Take `Cc1cc(/C=C/c2ccc3cc(N(C)C)ccc3[n+]2C)c(C)n1-c1ccccc1`: the activity remaining is 72.1%.

As to `COc1ccc(C(=O)c2ccccc2O)c(O)c1`, the activity remaining was 107%.

For `COc1cc(C)c2c(c1C=O)Oc1c(c(C)c(O)c3c1C(O)OC3=O)OC2=O` (stereo not given), the activity remaining is 114%.

For the compound `C=CCCCCCCCCCCCC(O)CC(O)CO` (stereo not given), the activity remaining is 76.1%.

For the compound `OCC(O)CN1CCN(c2ccccc2)CC1` (stereo not given), the activity remaining was 107%.

As to `O=c1c(-c2cc(O)c(O)c(O)c2)coc2cc(O)c(O)c(O)c12`, the activity remaining is 93.2%.

Turning to `COc1ccc(/C=C/C(=O)c2ccc(O)cc2O)cc1OC`, the activity remaining is 93.4%.

Regarding `COc1ccc(C(=O)c2ccccc2)c(O)c1`, the activity remaining was 116%.

On to `COc1cc(C(=O)N2CCOCC2)cc(OC)c1OC`, for which the activity remaining is 111%.

`O=c1cc(-c2ccc(O)cc2)oc2cc(O[C@@H]3O[C@H](CO)[C@@H](O)[C@H](O)[C@H]3O)cc(O)c12`: the activity remaining was 101%.

Take `CCn1cc(C(=O)O)c(=O)c2cc(F)c(N3CCNCC3)cc21`: the activity remaining is 115%.

`CC1/C(=N/O)C[C@@H]2C[C@H]1C2(C)C` (stereo not given in full): the activity remaining was 110%.

In the case of `COc1cc(/C=C/C(=O)N2CCC=CC2=O)cc(OC)c1OC`, the activity remaining is 95.4%.

On to `CC(=O)O[C@@H]1CC2C(C)(C)[C@H](O)C=C[C@]2(C)C2CC[C@@]3(C)[C@H](c4ccoc4)OC(=O)C4OC43[C@@]21C` (stereo not given in full), for which the activity remaining was 107%.

`COC(=O)C1[C@H]2C[C@H]3c4[nH]c5ccccc5c4CCN3C[C@@H]2CC[C@@H]1O` (stereo not given in full): the activity remaining was 112%.

For `Nc1ccc(S(=O)(=O)Nc2ncccn2)cc1`, the activity remaining was 120%.

`C/C=C/C(=O)N(CC)c1ccccc1C`: the activity remaining is 112%.

For the compound `O=C(Oc1ccccc1C(=O)O)c1ccccc1O`, the activity remaining is 115%.

In the case of `C[C@]12CCC3c4ccc(OS(=O)(=O)O)cc4CCC3C1CC[C@H]2O` (stereo not given in full), the activity remaining was 102%.
